Measurements reported in PubChem BioAssay (NCATS).
Inconclusive results are not listed. Values without a mark were called inactive. Calls of active or inactive are those of the source. Calls follow the shape of the dose curve; as a rule, active = well fitted inhibition curve with a large enough effect; inconclusive = small, poorly fitted or top-dose-only effect; inactive = flat fitted curve, though single readings scatter.

system: MKL-2; assay: qHTS assay to identify novel small-molecules to repurpose for Merkel cell carcinoma treatment (AID 1296009); conditions: MCC and control cell lines, CellTiter-Glo viability, 72 h; series mostly up to 46 µM; activity change, negative = cytotoxicity: at the top concentration; also: nearly all actives have a fitted effect of over 60% in size
Procedure, shortened: (§1)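 CellTiter-Glo luminescence after 72 hr compound exposure at 37 degree celsius gave cell viability. Libraries NPC and MIPE were run as 8- and 11-point dose responses; RLUs normalized to DMSO (negative) and no-cell (cytotoxicity) controls.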
% is scaled to controls: 0 for no effect and ±100 for the full control effect; potency is read from the fitted curve at half-maximal effect.

Row | Compound | Potency | activity change, negative = cytotoxicity
1 | OC1(c2ccc(Cl)c(C(F)(F)F)c2)CCN(CCCC(c2ccc(F)cc2)c2ccc(F)cc2)CC1 | 5.31 µM (active) | –
2 | CC[C@@H]([C@H](C)O)n1ncn(-c2ccc(N3CCN(c4ccc(OC[C@@H]5CO[C@@](Cn6cncn6)(c6ccc(F)cc6F)C5)cc4)CC3)cc2)c1=O | – | -31.2%
3 | CC(NCCC(c1ccccc1)c1ccccc1)c1ccccc1 (stereo not given) | 11.9 µM (active) | –
4 | CCOC(=O)N1CCC(Nc2ccc(Cl)cc2N)CC1 | 26.6 µM (active) | –
5 | CC(C)(C)c1ccc(O)c(O)c1 | 6.11 µM (active) | –
6 | CC(=O)O[C@@H]1C(=O)O[C@@H]2[C@H]1OC(=O)[C@@H]2OC(C)=O | – | -21.7%
7 | CC(C)(c1ccc(O)cc1)c1ccc(O)cc1 | – | -1.12% [at 92.7 µM]
8 | CN(CC1(C)CCCO1)S(=O)(=O)c1ccc(Cl)c(S(N)(=O)=O)c1 (stereo not given) | – | 2.18%
9 | O=C(Nc1ccc(Cl)cc1)Nc1ccc(Cl)c(C(F)(F)F)c1 | 7.5 µM (active) | –
10 | CCCCCCCCCCCCCCCCCCNC(=O)OC1CCN(C(=O)OC[C@H](COC(=O)N(Cc2cccc[n+]2CC)C(=O)c2ccccc2OC)OC)CC1 | 2.66 µM (active) | –
11 | OCc1c[nH]c2ccccc12 | 24.3 µM (active) | –
12 | O=C1NCCN1CCN1CCC(c2cn(-c3ccc(F)cc3)c3ccc(Cl)cc23)CC1 | 2.99 µM (active) | –
13 | CCOC(=O)C1=C(C)NC(C)=C(C(=O)OCC)C1c1ccccc1/C=C/C(=O)OC(C)(C)C | 21.1 µM (active) | –
14 | CC(C)=CCC/C(C)=C/CC/C(C)=C/C(=O)OCC(=O)[C@@]1(O)CC[C@H]2[C@@H]3CCC4=CC(=O)C=C[C@]4(C)[C@H]3[C@@H](O)C[C@@]21C | – | 9.13%
15 | COc1c(C)c2c(c(O)c1C/C=C(\C)CCC(=O)OCCN1CCOCC1)C(=O)OC2 | – | -61.2%
16 | CCOC(=O)[C@H](CCc1ccccc1)N[C@@H](C)C(=O)N(CC(=O)O)C1Cc2ccccc2C1 | – | -1.06%
17 | CC(=O)Nc1ccn(C2COC(COC(=O)c3ccccc3)O2)c(=O)n1 (stereo not given) | – | 5.43%
18 | O=C(Nc1ccc(Cl)cc1)Nc1ccc(Cl)c(Cl)c1 | 5.96 µM (active) | –
19 | CCCCNc1ccc(C(=O)OCCN(CC)CC)cc1 | – | 3.74%
20 | CC(=O)Oc1ccc(C2(c3ccc(OC(C)=O)cc3)Oc3ccccc3NC2=O)cc1 | – | -25.6%
21 | Cc1cc(C(C)(C)C)c(O)c(C(C)(C)C)c1 | – | -3.39%
22 | O=C1NC2CCCCN2C12CCN(CCCN1c3ccccc3CCc3ccc(Cl)cc31)CC2 (stereo not given) | 21.1 µM (active) | –
23 | COc1ccc([C@@H]2Sc3ccccc3NC(=O)[C@@H]2O)cc1 | – | -2.87%
24 | O=S(=O)(O)c1ccc2nc(-c3ccccc3)[nH]c2c1 | – | -17.8%
25 | CCCC(=O)c1cc(O)c(O)cc1O | 27.3 µM (active) | –
26 | CCCCCC(=O)O[C@]1(C(C)=O)CC[C@H]2[C@@H]3CCC4=CC(=O)CC[C@]4(C)[C@H]3CC[C@@]21C | – | -73.2%
27 | CCC1(c2cnc[nH]2)Cc2ccccc2C1 | – | 2.19%
28 | CC(C)OC(=O)c1cc2c(OCC(O)CNC(C)(C)C)cccc2[nH]1 (stereo not given) | – | -18.1%
29 | CC(C)C[C@H](NC(=O)CNC(=O)[C@H](Cc1ccc(O)cc1)NC(=O)[C@H](CO)NC(=O)[C@H](Cc1c[nH]c2ccccc12)NC(=O)[C@H](Cc1cnc[nH]1)NC(=O)[C@@H]1CCC(=O)N1)C(=O)N[C@@H](CCCN=C(N)N)C(=O)N1CCC[C@H]1C(=O)NCC(N)=O (stereo in doubt) | – | 18.8%
30 | CN1CCC(Nc2ncc3ncnc(Nc4ccc(F)c(Cl)c4)c3n2)CC1 | 15 µM (active) | –

system: UISO; assay: as above; conditions: MCC and control cell lines, CellTiter-Glo viability, 72 h; series mostly up to 46 µM; activity change, negative = cytotoxicity: at the top concentration
Procedure, shortened: as §1

Row | Compound | activity change, negative = cytotoxicity [%] | Potency
31 | O=C(c1cc(O)c(O)c(O)c1)c1ccc(O)c(O)c1O | -24.6 | –
32 | OC1(c2ccc(Cl)c(C(F)(F)F)c2)CCN(CCCC(c2ccc(F)cc2)c2ccc(F)cc2)CC1 | – | 10.6 µM (active)
33 | CC[C@@H]([C@H](C)O)n1ncn(-c2ccc(N3CCN(c4ccc(OC[C@@H]5CO[C@@](Cn6cncn6)(c6ccc(F)cc6F)C5)cc4)CC3)cc2)c1=O | -21.5 | –
34 | Cc1cc(OCCOCC[N+](C)(C)Cc2ccccc2)ccc1C(C)(C)CC(C)(C)C | – | 4.22 µM (active)
35 | O=C(CCC1CCN(Cc2ccccc2)CC1)c1ccc2c(c1)NCCCC2 | -30 | –
36 | CC(C)(C)c1ccc(O)c(O)c1 | – | 15.4 µM (active)
37 | CC(=O)O[C@@H]1C(=O)O[C@@H]2[C@H]1OC(=O)[C@@H]2OC(C)=O | 0.849 | –
38 | CN(CC1(C)CCCO1)S(=O)(=O)c1ccc(Cl)c(S(N)(=O)=O)c1 (stereo not given) | 16.4 | –
39 | O=C(Nc1ccc(Cl)cc1)Nc1ccc(Cl)c(C(F)(F)F)c1 | – | 10.6 µM (active)
40 | CCCCCCCCCCCCCCCCCCNC(=O)OC1CCN(C(=O)OC[C@H](COC(=O)N(Cc2cccc[n+]2CC)C(=O)c2ccccc2OC)OC)CC1 | – | 6.68 µM (active)
41 | OCc1c[nH]c2ccccc12 | – | 10.9 µM (active)
42 | CCOC(=O)C1=C(C)NC(C)=C(C(=O)OCC)C1c1ccccc1/C=C/C(=O)OC(C)(C)C | – | 26.6 µM (active)
43 | CN1CC[C@H](c2c(O)cc(O)c3c(=O)cc(-c4ccccc4Cl)oc23)[C@H](O)C1 | – | 0.473 µM (active)
44 | Nc1ccc2cc3ccc(N)cc3nc2c1 | – | 8.41 µM (active)
45 | CC(C)=CCC/C(C)=C/CC/C(C)=C/C(=O)OCC(=O)[C@@]1(O)CC[C@H]2[C@@H]3CCC4=CC(=O)C=C[C@]4(C)[C@H]3[C@@H](O)C[C@@]21C | 2.52 | –
46 | CCOC(=O)[C@H](CCc1ccccc1)N[C@@H](C)C(=O)N(CC(=O)O)C1Cc2ccccc2C1 | 2.98 | –
47 | O=C(Nc1ccc(Cl)cc1)Nc1ccc(Cl)c(Cl)c1 | – | 10.6 µM (active)
48 | CCCCNc1ccc(C(=O)OCCN(CC)CC)cc1 | 30.7 | –
49 | Cc1cc(C(C)(C)C)c(O)c(C(C)(C)C)c1 | 8.86 | –
50 | CC(CC1c2ccccc2CCc2ccccc21)CN(C)C (stereo not given) | -14.8 | –
51 | O=S(=O)(O)c1ccc2nc(-c3ccccc3)[nH]c2c1 | 1.1 | –
52 | CC(=O)[C@@]1(O)CC[C@H]2[C@@H]3C[C@H](C)C4=CC(=O)CC[C@]4(C)[C@H]3CC[C@@]21C | -0.753 | –
53 | CCC1(c2cnc[nH]2)Cc2ccccc2C1 | -26.9 | –
54 | CC(C)OC(=O)c1cc2c(OCC(O)CNC(C)(C)C)cccc2[nH]1 (stereo not given) | -23 | –
55 | CN1CCC(Nc2ncc3ncnc(Nc4ccc(F)c(Cl)c4)c3n2)CC1 | -9.93 | –
